Sm TGR inh: qHTS Assay for the Inhibitors of Schistosoma Mansoni Peroxiredoxins | AID 485364, 2010 | Schistosoma mansoni thioredoxin glutathione reductase (TGR), Q962Y6 | Potency, µM (top dose mostly 114 µM), most hits filed as inhibitors | 360,000 compounds, 3% hits | purified TGR, DTNB reduction, TNB absorbance 405 nm; further: nearly all actives have a fitted effect of over 60% in size
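TGR 20 nM + NADPH 100 uM (dispensed conc.), cpd preinc 15 min RT; start with NADPH (500 uM addition) then DTNB (15 mM addition). Kinetic TNB absorbance, 405 nm filter. Four-parameter Hill fit across titration.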
RE007 growth inh: qHTS Assay for Inhibitors of the HIV-1 protein Vpr. S. pombe RE007 Vpr strain, BacTiter-Glo ATP luminescence, 24 h. 360,000 compounds, 0.21% hits. Potency, µM (top dose mostly 92.2 µM), hits mostly inhibitors; active means well fitted falling curve with a large enough effect; inconclusive means small, poorly fitted or top-dose-only effect; inactive means no such curve, though single readings can be large or run the other way; further: nearly all actives have a fitted effect of over 50% in size
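Fission yeast RE007 carrying one integrated HIV-1 vpr copy, seeded at OD 0.01 in PMG+AL medium with 23 nL pinned compound. Grown 24 h at 30 degrees; viability read by BacTiter-Glo luminescence after 5 min.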
FMDV inh: High Throughput Screening for Foot and Mouth Disease Virus Antivirals | FMDV antiviral cell-based qHTS | Potency, µM (series often up to 57.9 µM), usual class: inhibitors | 410,000 compounds, 1.2% hits | AID 1159524, 2015; calls by dose curve; tested in HEK293T cells; further: read-out not given here; nearly all actives have a fitted effect of over 45% in size
Giardia FBPA inh: qHTS Assay for Inhibitors of Fructose-1,6-bisphosphate Aldolase from Giardia Lamblia. A8B2U2. purified Giardia FBPA. Potency, µM (series often up to 59.6 µM), most hits filed as inhibitors. 290,000 compounds, 0.71% hits. AID 2451, 2010; further: nearly all actives have a fitted effect of over 55% in size
Target sequence (A8B2U2 whole entry, looked up): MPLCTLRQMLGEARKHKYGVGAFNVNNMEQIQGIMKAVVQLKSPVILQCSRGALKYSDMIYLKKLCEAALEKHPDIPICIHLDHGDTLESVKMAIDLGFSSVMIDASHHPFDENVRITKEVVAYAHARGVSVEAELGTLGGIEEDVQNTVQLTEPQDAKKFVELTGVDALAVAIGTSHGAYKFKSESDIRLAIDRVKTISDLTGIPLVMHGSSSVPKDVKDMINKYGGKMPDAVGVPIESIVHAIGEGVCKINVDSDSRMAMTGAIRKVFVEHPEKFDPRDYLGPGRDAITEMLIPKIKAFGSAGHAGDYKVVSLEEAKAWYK
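40 nM FBPA preincubated 10 min at RT with compound (up to 57.5 uM final), then substrate plus GAPDH/TPI/NAD/arsenate coupling and diaphorase/resazurin added. Fluorescence read after 20 min at RT, 525/598 nm.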
HCMV inh: qHTS Assay for inhibitors of the human cytomegalovirus (HCMV); AID 1259415, 2018; 410,000 compounds, 4.5% hits; activity change, negative = inhibition, % at 57.5 µM; HFF cells, HCMV-luciferase reporter, 72 h; active compounds read low; in the data active means activity change below about -60%; inconclusive means no clear call, values can overlap the other calls; inactive means above about -39%
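Steps: HFFs plated, 16 h 37C; compounds added; HCMV-luciferase added to MOI 1 PFU/cell; 72 h 37C; OneGlo reagent, 5 min room temperature; luminescence read, normalized to controls.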
TbPYK inhibitor: qHTS of Trypanosoma Brucei Inhibitors; AID 624173, 2012; pyruvate kinase (Trypanosoma brucei), Q57TT1; TbPYK enzyme, Kinase-Glo Plus ATP luminescence, 45 min; 410,000 compounds, 0.12% hits; Potency, µM (top dose mostly 76.8 µM), most hits filed as inhibitors; further: nearly all actives have a fitted effect of over 50% in size
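Readout: single end-point luminescence (Kinase-Glo Plus, 10 min). Reaction conditions were TbPYK/substrate plus 130 uM ADP, 45 min at RT, pH 7.2 TEA buffer. No-enzyme wells served as controls, and data were normalized before concentration-response fitting.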
Numbers stand for hits; - = inactive; ? = inconclusive; . = no result given. Only some compounds are listed: those with a hit (about 7.7% of all), similar ones and a draw of the others. Unless noted, the call rests on the fitted dose curve; in most records, active means well fitted curve in the direction sought with a large enough effect; inconclusive means small, poorly fitted or top-dose-only effect, or another doubt; inactive means no such curve, though single readings can be large; an effect the other way counts as inactive or inconclusive.

SMILES | Sm TGR inh | RE007 growth inh | FMDV inh | Giardia FBPA inh | HCMV inh | TbPYK inhibitor
N#Cc1c(-n2ncnc2-c2ccccc2C(F)(F)F)sc2c1CCCCC2 | - | . | 0.35µM | . | -69 | -
COc1ccc(-c2csc(Nc3ccc(S(N)(=O)=O)cc3)n2)cc1OC | - | - | - | - | - | -
O=C(O)c1ccc(-[n+]2c(-c3ccccc3)cc(-c3ccccc3)cc2-c2ccccc2)cc1 | - | - | - | . | - | -
CCCCNC(=O)CSc1nc2cc3c(cc2c(=O)n1Cc1ccco1)OCO3 | - | - | ? | - | -60.5 | -
COc1ccc(C(NC(C)=O)c2cc(Cl)c3cccnc3c2O)cc1OC (stereo not given) | - | - | - | - | -99.8 | -
COc1ccc2c(c1)c1nc3n(c(=O)c1n2CC(=O)Nc1ccccc1)CCCS3 | - | - | - | . | - | -
Cc1cccc(N2C(=O)CC(Sc3nnc(C)s3)C2=O)c1 (stereo not given) | 3.55µM | 35.5µM | ? | - | - | -
COc1ccc(CC(=O)N2CC3ON=C(c4c(F)cccc4Cl)C3C2)cc1 (stereo not given) | . | . | . | . | - | .
CCOc1ccccc1C(=O)N1CCC(c2nc3ccccc3o2)CC1 | - | . | - | . | - | -
O=C(Nc1ccc(NC(=S)NC(=O)c2ccco2)cc1)c1ccc(Br)cc1 | . | - | - | . | -78 | -
CCC1=C[C@@H]2CN(C1)Cc1c([nH]c3ccccc13)[C@@](C(=O)OC)(c1cc3c(cc1OC)N(C)[C@@H]1[C@@](O)(C(=O)OC)[C@H](OC(C)=O)[C@]4(CC)C=CCN5CC[C@]31[C@@H]54)C2 | . | . | . | . | . | -
C[C@H]1COc2c(N3CCN(C)CC3)c(F)cc3c(=O)c(C(=O)NCc4ccco4)cn1c23 | . | . | . | - | . | .
S=C(NCc1ccco1)Nc1ccc(Cl)cn1 | 3.2µM | - | - | - | - | -
Oc1cc(NCc2ccc(Cl)cc2)cc2cccnc12 | - | . | - | . | - | -
Brc1ccc(-[n+]2c(-c3ccccc3)cc(-c3ccccc3)cc2-c2ccccc2)cc1 | - | - | ? | . | -98 | -
COc1ccc(C(=O)NCCSc2c(C)[nH]c3ccccc23)cc1 | - | . | - | . | -96 | -
CC(=O)Nc1ccc2nc(SCCOc3ccccc3Cl)sc2c1 | - | . | - | . | -80 | -
O=C(CSc1nc2ncccc2[nH]1)Nc1ccc2c(c1)OCO2 | - | - | - | - | - | -
S=C(NCc1ccco1)N/N=C/c1cccnc1 | - | - | - | - | -68 | -
O=C(Nc1nnc(-c2ccco2)s1)c1ccccc1 | 25.1µM | - | - | - | - | -
COc1ccc(/C=N/Nc2nnc(C)n2N)cc1OC(C)=O | - | - | - | ? | - | -
COc1ccc(NC(=O)c2cc(C)nc3c2c(C)nn3-c2ccc(C)cc2)cc1OC | - | . | - | . | - | -
CC1(c2ccc3ccccc3c2)NC(=O)N(CC(=O)Nc2cccc(S(=O)(=O)N3CCOCC3)c2)C1=O (stereo not given) | - | - | 35.5µM | - | ? | -
CCN1CCN(CC(=O)c2ccc(C)cc2)CC1 | - | - | - | ? | -67 | -
Cc1ccc(NC(=S)N=Nc2c(O)n(C)c3ccc(S(=O)(=O)N4CCOCC4)cc23)cc1C | - | - | - | - | ? | -

Screening data from PubChem BioAssay.
